Assay outcomes: PubChem, The Scripps Research Institute Molecular Screening Center
MITF inh: human MITF inhibition, primary screen; AlphaScreen MITF homodimerization, bead proximity signal; inhibition, % at 2.6 µM; 0.91% of 650,000 active; AID 1259374; in the data active means inhibition above about 50%;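 further: 0% = vehicle wells with protein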
GPR151 activ: activators of human GPR151; Q8TDV0; PathHunter beta-arrestin GPR151 cells, luminescence; activation, % at 11.2 µM; 1% of 650,000 active; in the data active means activation above about 4.9%;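 further: 0% = median of compound wells and 100% = cells with positive control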
FBW7 activator: activators of human E3 ligase FBW7; 0.13% of 650,000 active; AlphaScreen FBW7–phospho-cyclin E peptide binding, activator screen; normalized activity (activation), % at 26.1 µM; in the data active means normalized activity above about 1.9%;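 further: purified mutant Fbw7 with reduced substrate affinity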
Target sequence (Q969H0 whole entry, looked up): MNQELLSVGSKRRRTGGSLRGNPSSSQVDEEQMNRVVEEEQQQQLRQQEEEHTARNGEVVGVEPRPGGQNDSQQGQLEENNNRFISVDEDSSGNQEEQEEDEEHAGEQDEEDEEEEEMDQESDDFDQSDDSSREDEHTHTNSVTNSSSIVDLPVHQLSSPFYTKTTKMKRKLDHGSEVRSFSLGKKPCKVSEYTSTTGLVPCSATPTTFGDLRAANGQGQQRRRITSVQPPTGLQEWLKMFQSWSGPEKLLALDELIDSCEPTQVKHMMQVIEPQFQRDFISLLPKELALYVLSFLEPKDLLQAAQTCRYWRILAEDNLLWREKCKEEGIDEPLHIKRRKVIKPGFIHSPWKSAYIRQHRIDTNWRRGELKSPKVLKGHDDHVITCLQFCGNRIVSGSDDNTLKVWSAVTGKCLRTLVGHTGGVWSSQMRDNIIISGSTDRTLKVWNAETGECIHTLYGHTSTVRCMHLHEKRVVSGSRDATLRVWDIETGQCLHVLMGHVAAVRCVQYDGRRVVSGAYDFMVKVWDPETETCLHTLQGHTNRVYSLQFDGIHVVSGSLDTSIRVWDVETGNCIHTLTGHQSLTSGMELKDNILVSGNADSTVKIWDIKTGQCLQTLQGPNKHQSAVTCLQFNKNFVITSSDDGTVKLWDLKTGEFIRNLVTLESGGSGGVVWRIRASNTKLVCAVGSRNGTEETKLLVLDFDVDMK
TEAD-YAP inh: TEAD-YAP interaction inhibition | HEK-TIYL cells, TEAD-Gal4/YAP UAS-luciferase luminescence | 1.4% of 640,000 active | AID 1259422 | inhibition, % at 9.12 µM; in the data active means inhibition above about 32%;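 further: 0% = median of test compound wells and 100% = reference inhibitor wells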
Active calls of the source: *. Rows were chosen to be rich in hits. Some 3.4% of all compounds tested hit in one or more screens of this group.

How did CC(=O)Oc1cccc2ccc(/C=C/c3cccc(F)c3)nc12 do in these assays?
MITF inh: -7; GPR151 activ: -5; FBW7 activator: 0; TEAD-YAP inh: 40*

How did COc1ccc2c(=O)c(-c3cscn3)coc2c1 do in these assays?
MITF inh: -3; GPR151 activ: -3; FBW7 activator: 0; TEAD-YAP inh: 44*

Results for O=C(Nc1ccc(S(=O)(=O)N2CCCCC2c2cccnc2)cc1)c1ccc(S(=O)(=O)N2CCCC2)cc1 (configuration not stated) ?
MITF inh: 18; GPR151 activ: 0; FBW7 activator: 0; TEAD-YAP inh: 26

How did COCCNC(=O)c1csc2c1CCCCC2 do in these assays?
MITF inh: 4; GPR151 activ: 1; FBW7 activator: 0; TEAD-YAP inh: -2

How did Cc1ccc(C(=O)Nc2cccc(OC(=O)c3cccc(S(=O)(=O)N4CCC(C)CC4)c3)c2)cc1 do in these assays?
MITF inh: 11; GPR151 activ: -3; FBW7 activator: 1; TEAD-YAP inh: 68*

How did COCCCNC(=O)CCn1c(-c2ccc(OC)cc2)cc(C(C)=O)c1C do in these assays?
MITF inh: 1; GPR151 activ: 0; FBW7 activator: 0; TEAD-YAP inh: 3

Results for COC(=O)c1sc(NC(=O)CSc2ncccc2-c2nc3ccccc3[nH]2)nc1C ?
MITF inh: 10; GPR151 activ: 2; FBW7 activator: 0; TEAD-YAP inh: 0

Results for Cc1cccc(Nc2nc3nonc3nc2Nc2ccc(I)cc2)c1C ?
MITF inh: 8; GPR151 activ: 0; FBW7 activator: 0; TEAD-YAP inh: 13

How did Cc1nn(-c2ccccc2)c(Cl)c1CNCCCOC(C)C do in these assays?
MITF inh: 34; GPR151 activ: -1; FBW7 activator: 0; TEAD-YAP inh: -3

What do the screens show for `COc1ccc(C2C(=O)N(C3CCCCC3)CC(=O)N2C2CC2)cc1` (configuration not stated)?
MITF inh: -5; GPR151 activ: 1; FBW7 activator: 0; TEAD-YAP inh: -5

Results for Cc1ccc(Nc2nc(N)c3ccccc3n2)cc1C ?
MITF inh: 19; GPR151 activ: -6; FBW7 activator: 0; TEAD-YAP inh: 55*

How did CN1C(=O)/C(=C2\SC(=S)N(CC(=O)O)C2=O)c2ccccc21 do in these assays?
MITF inh: 9; GPR151 activ: 1; FBW7 activator: 0; TEAD-YAP inh: -5

Results for Nc1cccc(-c2cc(NCc3cccc(C(F)(F)F)c3)nc(N)n2)c1 ?
MITF inh: -11; GPR151 activ: 1; FBW7 activator: 0; TEAD-YAP inh: 44*

How did CN(Cc1ccccc1)c1ccnc2c(-c3cccc(C(=O)O)c3)cnn12 do in these assays?
MITF inh: -14; GPR151 activ: -4; FBW7 activator: 0; TEAD-YAP inh: 89*

How did CC1(C)Cc2c(sc3nc4n(-c5ccccc5)cnn4c(=O)c23)CS1 do in these assays?
MITF inh: 2; GPR151 activ: 1; FBW7 activator: 0; TEAD-YAP inh: 9

What do the screens show for `Cc1ccc(Oc2ncnc3c2cnn3-c2ccccc2)cc1`?
MITF inh: 8; GPR151 activ: 1; FBW7 activator: 0; TEAD-YAP inh: 51*

Results for O=C(NCCCn1ccnc1)C(=O)NCC1OCCN1S(=O)(=O)c1ccccc1 (configuration not stated) ?
MITF inh: 49; GPR151 activ: 0; FBW7 activator: 0; TEAD-YAP inh: -2

What do the screens show for `CCc1ccccc1-n1c(=O)oc2ccc(Cl)cc2c1=O`?
MITF inh: 0; GPR151 activ: 0; FBW7 activator: 0; TEAD-YAP inh: 53*

Results for COc1cccc(CN(CCO)C(=O)Cc2ccc(-c3cn[nH]c3)cc2)c1 ?
MITF inh: 4; GPR151 activ: -1; FBW7 activator: 0; TEAD-YAP inh: -6

What do the screens show for `COC(=O)c1ccccc1NS(=O)(=O)c1ccc([N+](=O)[O-])cc1`?
MITF inh: 7; GPR151 activ: 1; FBW7 activator: 0; TEAD-YAP inh: 4

Results for O=C(Nc1cccnc1)c1cc2c(=O)[nH]c3ccccc3c2s1 ?
MITF inh: 17; GPR151 activ: 0; FBW7 activator: 0; TEAD-YAP inh: -4

Results for O=C(Nc1ccc(OC(F)(F)F)cc1)c1ccc(=O)[nH]c1 ?
MITF inh: -4; GPR151 activ: 0; FBW7 activator: 0; TEAD-YAP inh: 33*

Results for COc1ccccc1C(=O)Oc1ccc(Cl)cc1NC1=NS(=O)(=O)c2ccccc21 ?
MITF inh: -3; GPR151 activ: 0; FBW7 activator: 0; TEAD-YAP inh: -8

What do the screens show for `CCCCOc1ccc(-c2cnc(S(C)(=O)=O)nc2)cc1`?
MITF inh: 0; GPR151 activ: 2; FBW7 activator: 0; TEAD-YAP inh: 46*

How did Cn1cc(-c2ccnc(NC(=O)Cc3ccc(F)cc3)c2)cn1 do in these assays?
MITF inh: -18; GPR151 activ: 1; FBW7 activator: 0; TEAD-YAP inh: 48*

Results for Cn1cc(C(=O)NC2CCCCC2)c(=O)c2cc(S(=O)(=O)N3CCCCCC3)ccc21 ?
MITF inh: -14; GPR151 activ: 0; FBW7 activator: 0; TEAD-YAP inh: 3

Results for Cc1ccc(Nc2nnc(Sc3nnnn3-c3ccccc3)s2)cc1 ?
MITF inh: 7; GPR151 activ: -1; FBW7 activator: 1; TEAD-YAP inh: 53*

Results for COc1ccc(OC)c(CN2CCC3(CC2)CC3C(=O)NCCCn2ccnc2)c1 (configuration not stated) ?
MITF inh: 6; GPR151 activ: 1; FBW7 activator: 0; TEAD-YAP inh: 5

Results for CCOC(=O)c1c(N)sc(C(=O)Nc2ccccc2)c1C ?
MITF inh: 3; GPR151 activ: -5; FBW7 activator: 0; TEAD-YAP inh: 32*

How did COc1ccc2c(c1)OC/C(=C\c1ccc(OC)c(O)c1)C2=O do in these assays?
MITF inh: 1; GPR151 activ: 0; FBW7 activator: 1; TEAD-YAP inh: 42*

How did CCc1ccccc1-n1c(SCC(=O)Nc2nccs2)nnc1-c1cccnc1 do in these assays?
MITF inh: 6; GPR151 activ: 0; FBW7 activator: 0; TEAD-YAP inh: 57*

What do the screens show for `CCOC(=O)c1[nH]c(C)c(C(=O)Nc2ccccc2OCC)c1C`?
MITF inh: -9; GPR151 activ: 0; FBW7 activator: 0; TEAD-YAP inh: 58*

How did O=C1NC(=S)NC(=O)C1=CN1CCCc2ccccc21 do in these assays?
MITF inh: 31; GPR151 activ: 0; FBW7 activator: 2.5*; TEAD-YAP inh: 14

How did Cc1ccc(C)c(OCCOCCNC(C)(C)C)c1 do in these assays?
MITF inh: 33; GPR151 activ: 0; FBW7 activator: 0; TEAD-YAP inh: 2

Results for COc1ccc(C(NC(C)=O)c2c(O)ccc3ccccc23)cc1 (configuration not stated) ?
MITF inh: -1; GPR151 activ: 1; FBW7 activator: 0; TEAD-YAP inh: 62*

What do the screens show for `O=C(NC1CCCCC1)c1cc(F)c(F)cc1Cl`?
MITF inh: 4; GPR151 activ: 1; FBW7 activator: 0; TEAD-YAP inh: -11
